From PubChem BioAssay

Molecular target: Neurogenic locus notch homolog protein 3 (Homo sapiens) (UniProt Q9UM47)
Sequence (Q9UM47 whole entry, looked up): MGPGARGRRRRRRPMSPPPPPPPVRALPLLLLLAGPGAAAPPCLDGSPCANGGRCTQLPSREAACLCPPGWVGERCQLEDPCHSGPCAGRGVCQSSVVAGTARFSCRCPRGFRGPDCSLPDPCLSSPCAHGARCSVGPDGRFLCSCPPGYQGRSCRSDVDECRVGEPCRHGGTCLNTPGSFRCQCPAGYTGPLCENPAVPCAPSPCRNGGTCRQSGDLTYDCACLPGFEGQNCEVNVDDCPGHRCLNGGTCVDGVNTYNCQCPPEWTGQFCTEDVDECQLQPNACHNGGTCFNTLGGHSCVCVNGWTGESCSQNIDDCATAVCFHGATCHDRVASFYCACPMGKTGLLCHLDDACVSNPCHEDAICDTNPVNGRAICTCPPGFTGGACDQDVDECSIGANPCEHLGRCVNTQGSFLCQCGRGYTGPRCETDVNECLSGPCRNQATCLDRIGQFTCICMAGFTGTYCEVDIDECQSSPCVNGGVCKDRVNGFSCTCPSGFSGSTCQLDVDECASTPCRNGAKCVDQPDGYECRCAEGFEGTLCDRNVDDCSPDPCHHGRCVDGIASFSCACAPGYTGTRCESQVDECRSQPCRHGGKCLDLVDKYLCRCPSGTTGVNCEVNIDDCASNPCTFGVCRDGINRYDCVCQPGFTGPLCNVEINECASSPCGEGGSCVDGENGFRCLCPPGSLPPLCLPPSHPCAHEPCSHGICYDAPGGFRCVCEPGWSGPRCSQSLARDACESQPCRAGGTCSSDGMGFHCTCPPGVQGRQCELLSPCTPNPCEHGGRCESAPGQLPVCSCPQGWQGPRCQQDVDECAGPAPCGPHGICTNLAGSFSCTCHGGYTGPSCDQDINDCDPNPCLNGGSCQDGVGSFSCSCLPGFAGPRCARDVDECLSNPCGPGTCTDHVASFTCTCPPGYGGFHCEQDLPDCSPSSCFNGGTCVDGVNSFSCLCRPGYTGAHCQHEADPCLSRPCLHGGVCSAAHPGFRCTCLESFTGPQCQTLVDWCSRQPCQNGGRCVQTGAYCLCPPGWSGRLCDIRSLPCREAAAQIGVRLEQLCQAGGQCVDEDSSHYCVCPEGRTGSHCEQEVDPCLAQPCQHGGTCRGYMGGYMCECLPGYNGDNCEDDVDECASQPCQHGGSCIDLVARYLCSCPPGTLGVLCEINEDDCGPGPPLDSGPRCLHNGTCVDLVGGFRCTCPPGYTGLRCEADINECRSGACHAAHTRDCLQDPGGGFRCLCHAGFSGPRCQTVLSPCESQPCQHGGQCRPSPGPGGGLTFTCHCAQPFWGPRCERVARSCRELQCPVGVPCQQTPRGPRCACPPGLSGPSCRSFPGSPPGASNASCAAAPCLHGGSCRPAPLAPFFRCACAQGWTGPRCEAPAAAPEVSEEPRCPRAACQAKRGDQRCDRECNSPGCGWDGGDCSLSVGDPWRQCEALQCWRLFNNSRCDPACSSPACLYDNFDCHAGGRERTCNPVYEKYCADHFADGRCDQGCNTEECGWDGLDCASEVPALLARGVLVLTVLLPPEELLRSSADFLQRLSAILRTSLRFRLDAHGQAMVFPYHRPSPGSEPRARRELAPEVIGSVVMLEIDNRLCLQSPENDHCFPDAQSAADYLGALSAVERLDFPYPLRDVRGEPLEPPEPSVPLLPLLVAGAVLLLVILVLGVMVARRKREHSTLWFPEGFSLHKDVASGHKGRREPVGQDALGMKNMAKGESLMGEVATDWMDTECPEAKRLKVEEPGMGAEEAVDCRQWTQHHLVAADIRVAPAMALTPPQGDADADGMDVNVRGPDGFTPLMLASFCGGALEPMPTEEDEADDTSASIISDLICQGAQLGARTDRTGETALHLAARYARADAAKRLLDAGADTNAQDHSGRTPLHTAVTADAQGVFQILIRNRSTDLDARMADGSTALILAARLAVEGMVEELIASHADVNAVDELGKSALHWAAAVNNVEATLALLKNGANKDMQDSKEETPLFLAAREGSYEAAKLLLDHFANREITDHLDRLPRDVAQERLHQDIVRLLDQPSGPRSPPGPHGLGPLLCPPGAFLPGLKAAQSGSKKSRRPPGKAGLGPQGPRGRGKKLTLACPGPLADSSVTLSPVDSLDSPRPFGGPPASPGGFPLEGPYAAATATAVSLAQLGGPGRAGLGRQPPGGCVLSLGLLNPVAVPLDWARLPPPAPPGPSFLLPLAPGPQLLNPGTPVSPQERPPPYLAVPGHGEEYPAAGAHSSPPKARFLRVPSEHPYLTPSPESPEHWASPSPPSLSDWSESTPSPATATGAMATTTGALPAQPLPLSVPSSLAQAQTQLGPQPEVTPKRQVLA
Experiment: small molecules binding NOTCH3 protein – biochemical, 635/667 nm fluorescence, primary screen (AID 1096)
Conditions: small-molecule microarray, 635 nm fluorescence, higher = more signal
In the case of `Cc1ccc(C(C)CC(O)C2C=CC3C(=O)N(c4ccccc4)C(=O)C3N2Nc2ccccc2)o1` (configuration not stated), the composite z-score is reported as 1.04.
`CCOC(=O)C1=C[C@@H](C(C)(C)C)N(S(=O)(=O)c2ccc(C)cc2)[C@H]1c1cccc2ccccc12` showed a composite z-score of 1.09.
Work on `CC(C)N1C(=O)C[C@@](C(=O)NC2CC2)(c2ccc([N+](=O)[O-])cc2)[C@H]1c1ccc(CO)cc1` yielded a composite z-score of -0.46.
Compound `COC(=O)c1c(CC[C@@H](CO)NC(=O)N2CCC[C@H]2Cn2cc(C3(O)CCCCC3)nn2)oc(C(C)=O)c1C(=O)OC` has a composite z-score of 0.916.
With `NC(=O)NCC#Cc1ccc2c(c1)[C@]1(C(=O)N2)[C@H](c2ccccc2OCCO)N2[C@H](c3ccccc3)[C@H](c3ccccc3)OC(=O)[C@H]2[C@@H]1C(=O)NC[C@H](O)c1ccccc1` the composite z-score was -0.112.
In the case of `CN(C)C(=O)[C@]1(CCC(=O)OC(C)(C)C)N=C(c2ccc(OCCCO)cc2)O[C@@H]1c1ccccc1CN=[N+]=[N-]`, the composite z-score is reported as -0.162.
Compound `Cc1ccccc1C(O)C1C=CC2C(=O)NC(=O)C2N1Nc1ccccn1` (configuration not stated) has a composite z-score of -0.308.
With `COCCOC(=O)N1C(=O)[C@@]2(c3ccccc31)[C@H](C(=O)NC[C@H](O)c1ccccc1)[C@H]1C(=O)O[C@H](c3ccccc3)[C@H](c3ccccc3)N1[C@@H]2c1ccc(O)cc1` the composite z-score was 1.05.
Compound `CC1CC/C=C\[C@H]2OC34C=CCN(C(C)C)C(=O)[C@H]3N(CCO)C(=O)[C@@H]4C2C(=O)O1` (some centres not stated) has a composite z-score of -0.355.
With `CCOC(=O)C=Cc1cccc(C)c1O` the composite z-score was -0.0138.
Compound `CCCCCCCCCCC(O)C1C=CC2C(=O)N(c3ccccc3)C(=O)C2N1Nc1ccc(C#N)cc1` (configuration not stated) has a composite z-score of 1.09.
In the case of `COCC(=C=CC[C@H](O)c1ccc(CO)o1)CCO`, the composite z-score is reported as 1.12.

Test system: not listed separately
Experiment: probe aEGFR binding to arrayed compounds – biochemical, biotinylated probe, 635/667 nm fluorescence, primary screen (AID 1097);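 note: probe is a biotinylated anti-EGFR antibody binding compounds printed on slides; score combines fluorescence near 667 nm and signal to noise of each spot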
Conditions: small-molecule microarray, higher = more signal
In the case of `CCCC1(C(=O)OC)C=C2C(=C(C)C(=O)C2C)CN1` (configuration not stated), the composite z-score is reported as -0.0828.
Work on `NCCCCCNC(=O)[C@@H]1C[C@@H]2C(=O)N[C@@H](CCCCN)C(=O)N2[C@@H]1c1ccc(O)cc1` yielded a composite z-score of 0.345.
Compound `CCCN1C(=O)[C@]2(Cc3ccccc31)N=C(c1ccc(OCCCO)cc1)O[C@@H]2c1ccccc1` has a composite z-score of -0.139.
With `CCN(CC)c1ccc(N2CC=CC34O[C@@H]5/C=C\CCCOC(=O)C5[C@H]3C(=O)N(C(C)CO)[C@@H]4C2=O)cc1` (some centres not stated) the composite z-score was -0.189.
In the case of `NC(=O)[C@H]1[C@@H]2C(=O)O[C@@H](c3ccccc3)[C@@H](c3ccccc3)N2[C@@H](c2ccc(OCCO)cc2)[C@]12C(=O)Nc1ccc(C#CCCO)cc12`, the composite z-score is reported as 0.0932.
Work on `CC(C)C(CO)N1C(=O)[C@@H]2[C@H]3C(=O)OCC=C[C@H]3OC23C=CCN(c2ccc(Cl)cc2)C(=O)[C@@H]13` (some centres not stated) yielded a composite z-score of -0.068.
In the case of `C=CCNC(=O)[C@@H]1[C@H]2C(=O)O[C@H](c3ccccc3)[C@H](c3ccccc3)N2[C@H](c2ccccc2OCCO)[C@@]12C(=O)Nc1ccc(C#CCC(C(=O)OC)C(=O)OC)cc12`, the composite z-score is reported as -0.24.
Compound `COc1ccc(C#Cc2ccc3c(c2)[C@]2(C(=O)N3)[C@H](C(=O)O)[C@H]3C(=O)O[C@H](c4ccccc4)[C@H](c4ccccc4)N3[C@@H]2c2ccc(O)cc2)cc1` has a composite z-score of -0.0758.
`CCCC[C@@H](O)C1=C(COC)C[C@H]2C(=O)N(Cc3ccccc3)C(=O)[C@H]2[C@H]1CO` showed a composite z-score of -0.113.
`COC(=O)[C@@]1(Cc2ccc(F)cc2)[C@H]2c3cc(C(=O)N4CCCC4)n(Cc4ccc(C)c(F)c4F)c3C[C@H]2CN1C(=O)c1ccccc1` gave a composite z-score of -0.111.
For `C=CCNC(=O)[C@@H]1[C@H]2C(=O)O[C@H](c3ccccc3)[C@H](c3ccccc3)N2[C@H](c2ccc(O)cc2)[C@@]12C(=O)N(C(=O)OCCOC)c1ccc(C#CC3=CCCCC3)cc12`, the composite z-score was -0.0697.
Work on `C#Cc1cc2ccccc2oc1=O` yielded a composite z-score of -0.325.
`COc1cc(NN2C(C(O)c3cc(OC)c(OC)c(OC)c3)C=CC3C(=O)N(C)C(=O)C32)cc(OC)c1OC` (configuration not stated) gave a composite z-score of 0.08.
Compound `CO[C@H]1O[C@H](CO)[C@@H](OC(=O)Nc2ccccc2)[C@H](OC(=O)c2cc3ccccc3[nH]2)[C@H]1OC(=O)c1cc2ccccc2[nH]1` has a composite z-score of 0.0153.
With `CCOC(=O)C[C@H]1[C@H](OC(=O)Cc2ccc3c(c2)OCO3)[C@@H](NC(=O)c2ccc3ccccc3n2)c2cc(OCCCO)ccc2N1C(=O)c1ccc2ccccc2n1` the composite z-score was -0.124.
`COc1ccc(C#Cc2ccc3c(c2)[C@]2(C(=O)N3)[C@H](c3ccc(OCCO)cc3)N3[C@H](c4ccccc4)[C@H](c4ccccc4)OC(=O)[C@H]3[C@@H]2C(=O)NC[C@H](O)c2ccccc2)cc1` showed a composite z-score of -0.0152.
In the case of `NCCCCCNC(=O)[C@H]1C[C@H]2C(=O)N3CCC[C@H]3C(=O)N2[C@H]1c1cccc(OCCO)c1`, the composite z-score is reported as 0.102.
With `CO[C@H]1O[C@H](CO)[C@@H](OC(=O)Nc2ccc(Br)cc2)[C@@H]2OC(=O)[C@@H](Cc3ccccc3)C/C=C/C[C@H](Cc3ccccc3)C(=O)O[C@@H]12` the composite z-score was -0.0668.
`CCOC(=O)[C@@H]1CCCCN1C(=O)C(=O)OC` showed a composite z-score of -0.133.
In the case of `O=C(Cc1ccccc1)[C@H]1C2C=CCCC(c3ccccc3)=C2CN1Cc1ccccc1` (some centres not stated), the composite z-score is reported as -0.0828.
With `CCOC(=O)C[C@H]1[C@H](OC(=O)Cc2ccc3c(c2)OCO3)[C@@H](NC(=O)C2CCCCC2)c2cc(OCCCO)ccc2N1C(=O)c1ccccc1` the composite z-score was -0.0452.
`C=C[C@H](C)[C@H](OC(=O)Nc1ccc(SC)cc1)c1ccc(OCCO)cc1` showed a composite z-score of -0.15.
`CCCCC(CC)C(O)C1C=CC2C(=O)N(c3ccccc3)C(=O)C2N1Nc1ccccc1F` (configuration not stated) gave a composite z-score of -0.162.
With `Cc1ccc(C(C)CC(O)C2C=CC3C(=O)N(c4ccccc4)C(=O)C3N2Nc2ccccc2)o1` (configuration not stated) the composite z-score was 0.216.
With `CCOC(=O)C1=C[C@@H](C(C)(C)C)N(S(=O)(=O)c2ccc(C)cc2)[C@H]1c1cccc2ccccc12` the composite z-score was -0.0828.
In the case of `CC(C)N1C(=O)C[C@@](C(=O)NC2CC2)(c2ccc([N+](=O)[O-])cc2)[C@H]1c1ccc(CO)cc1`, the composite z-score is reported as -0.281.
With `COC(=O)c1c(CC[C@@H](CO)NC(=O)N2CCC[C@H]2Cn2cc(C3(O)CCCCC3)nn2)oc(C(C)=O)c1C(=O)OC` the composite z-score was -0.0097.
For `NC(=O)NCC#Cc1ccc2c(c1)[C@]1(C(=O)N2)[C@H](c2ccccc2OCCO)N2[C@H](c3ccccc3)[C@H](c3ccccc3)OC(=O)[C@H]2[C@@H]1C(=O)NC[C@H](O)c1ccccc1`, the composite z-score was -0.162.
`CN(C)C(=O)[C@]1(CCC(=O)OC(C)(C)C)N=C(c2ccc(OCCCO)cc2)O[C@@H]1c1ccccc1CN=[N+]=[N-]` showed a composite z-score of -0.149.
Work on `Cc1ccccc1C(O)C1C=CC2C(=O)NC(=O)C2N1Nc1ccccn1` (configuration not stated) yielded a composite z-score of 0.092.
In the case of `COCCOC(=O)N1C(=O)[C@@]2(c3ccccc31)[C@H](C(=O)NC[C@H](O)c1ccccc1)[C@H]1C(=O)O[C@H](c3ccccc3)[C@H](c3ccccc3)N1[C@@H]2c1ccc(O)cc1`, the composite z-score is reported as 0.569.
For `CC1CC/C=C\[C@H]2OC34C=CCN(C(C)C)C(=O)[C@H]3N(CCO)C(=O)[C@@H]4C2C(=O)O1` (some centres not stated), the composite z-score was -0.281.
`CCOC(=O)C=Cc1cccc(C)c1O` showed a composite z-score of -0.099.
For `CCCCCCCCCCC(O)C1C=CC2C(=O)N(c3ccccc3)C(=O)C2N1Nc1ccc(C#N)cc1` (configuration not stated), the composite z-score was 0.0288.
In the case of `COCC(=C=CC[C@H](O)c1ccc(CO)o1)CCO`, the composite z-score is reported as -0.0976.
